Compounds with a hit are over-represented: about 4% of the library has one in this group of screens.
ADAM17 inh = ADAM17 inhibition, QFRET primary screen; P78536; recombinant ADAM17, EDANS/DABCYL FRET peptide cleavage; inhibition, % at 6.95 µM; actives 0.83% (n = 370,000); AID 720648;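 active = inhibition above the mean of compounds lying between control limits plus 3 SD, set per campaign, cut at about 8.5% in these data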;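 also: 0% = DMSO-only wells as the low control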
ADAM10 inh = inhibits human ADAM10. O14672. recombinant ADAM10, EDANS/DABCYL FRET peptide cleavage, 3 h. inhibition, % at 7 µM. actives 0.62% (n = 370,000). AID 720582;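 active = inhibition above a per-campaign cutoff equal to the mean of compounds falling between control-based bounds plus 3 SD, cut at about 20% in these data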;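 also: 0% = DMSO wells while the 100% control is not disclosed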
Target sequence (O14672 214-748 limits assumed): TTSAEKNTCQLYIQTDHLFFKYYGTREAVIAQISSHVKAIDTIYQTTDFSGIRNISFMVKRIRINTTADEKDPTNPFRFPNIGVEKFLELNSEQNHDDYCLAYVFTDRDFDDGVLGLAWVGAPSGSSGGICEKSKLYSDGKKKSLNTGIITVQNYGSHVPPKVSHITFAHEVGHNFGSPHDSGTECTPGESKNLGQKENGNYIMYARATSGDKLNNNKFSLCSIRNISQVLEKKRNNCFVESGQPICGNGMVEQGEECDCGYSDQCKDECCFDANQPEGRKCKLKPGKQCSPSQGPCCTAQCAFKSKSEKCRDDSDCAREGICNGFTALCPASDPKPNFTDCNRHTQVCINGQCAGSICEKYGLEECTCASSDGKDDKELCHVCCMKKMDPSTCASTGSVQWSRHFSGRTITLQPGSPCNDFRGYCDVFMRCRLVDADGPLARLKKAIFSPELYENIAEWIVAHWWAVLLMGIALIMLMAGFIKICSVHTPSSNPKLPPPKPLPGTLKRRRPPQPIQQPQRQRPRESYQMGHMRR
FAS TE block = blocks the thioesterase domain of human fatty acid synthase. recombinant FAS-TE, OMFH fluorogenic substrate, fluorescence endpoint. AID 602261. P49327. inhibition, % at 15 µM. actives 0.67% (n = 360,000);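 active = compounds whose normalised, plate-corrected inhibition of enzyme fluorescence in the single-dose primary screen is 50% or more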;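 also: 0% = DMSO with enzyme and 100% = substrate without enzyme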
GRIN3A LBD mod = NR3A (human) ligand-binding domain modulation | NR3A LBD differential scanning fluorimetry, Tm shift; 0% = protein alone, 100% = glycine-bound protein | Tm shift relative to glycine control, % at 25 µM | actives 2.5% (n = 340,000) | AID 1259313;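 active = melting temperature shift of at least 10% of the positive control shift, at one fixed dose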
aDG glyco up = increases alpha dystroglycan glycosylation. Pro5-aDG cells, alpha-DG glycosylation AlphaScreen (IIH6); 0% Pro5, 100% B10-LARGE cell signal. activation, % at 10 µM. actives 0.22% (n = 360,000). AID 624168;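 active = activation of at least 8% versus controls, or a plate z-score of at least 8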;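 also: Pro5 are CHO cells carrying HIG-tagged alpha-DG that lacks glycosylation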
An asterisk follows results filed as active.

What do the screens show for `Cc1ccc(C(=O)N/N=C/c2ccc(-c3cccc(Cl)c3)o2)cn1`?
ADAM17 inh: -15; ADAM10 inh: -35; FAS TE block: 9; GRIN3A LBD mod: 0; aDG glyco up: 0

What do the screens show for `Cc1ccc(CNC(=O)C2CCCC2)cc1`?
ADAM17 inh: -4; ADAM10 inh: 2; FAS TE block: -6; GRIN3A LBD mod: -1; aDG glyco up: 0

How did Cc1[nH]c2ccccc2c1C(=O)CSC(=S)N1CCN(C)CC1 do in these assays?
ADAM17 inh: -2; ADAM10 inh: 2; FAS TE block: -4; GRIN3A LBD mod: 2; aDG glyco up: 0

Results for O=C(OCc1csc(-c2ccccc2)n1)c1ccc(O)cc1 ?
ADAM17 inh: -1; ADAM10 inh: -5; FAS TE block: 3; GRIN3A LBD mod: 20*; aDG glyco up: 0

What do the screens show for `COc1cc(NC(=O)c2nccnc2N)cc(C(=O)Nc2cccc(C(F)(F)F)c2)c1`?
ADAM17 inh: -3; ADAM10 inh: -22; FAS TE block: 17; GRIN3A LBD mod: 0; aDG glyco up: 0

Results for COc1ccc2c(c1)[C@H]1[C@H](CO2)[C@H](c2ccccc2)[C@]2(C)C(=O)Nc3ccc(Br)cc3C(=O)N12 ?
ADAM17 inh: 5; ADAM10 inh: 7; FAS TE block: 33; GRIN3A LBD mod: -7; aDG glyco up: 0

How did O=[N+]([O-])c1ccc2c(c1)C(=NO)c1cc(F)ccc1-2 do in these assays?
ADAM17 inh: 0; ADAM10 inh: -6; FAS TE block: -152; GRIN3A LBD mod: -17; aDG glyco up: 0

What do the screens show for `O=C(N/N=C/c1c[nH]c2ccc(Br)cc12)c1ccncc1`?
ADAM17 inh: 0; ADAM10 inh: 3; FAS TE block: -2; GRIN3A LBD mod: 26*; aDG glyco up: 1

How did O=C(CSc1ccc(-c2nc3ccccc3[nH]2)cn1)Nc1ccc(S(=O)(=O)NC2CC2)cc1 do in these assays?
ADAM17 inh: -16; ADAM10 inh: -64; FAS TE block: 9; GRIN3A LBD mod: 21*; aDG glyco up: 0

What do the screens show for `O=C(Nc1ccccc1)c1ccc(NC(=O)C2CC2)cc1`?
ADAM17 inh: 1; ADAM10 inh: -10; FAS TE block: -7; GRIN3A LBD mod: 16*; aDG glyco up: 0

Results for CC(C)c1cc(C(=O)NNC(=S)NCc2ccco2)c(O)c(C(C)C)c1 ?
ADAM17 inh: 4; ADAM10 inh: -3; FAS TE block: 13; GRIN3A LBD mod: 19*; aDG glyco up: 0

Results for CC1CCCCN1CCCNC(=O)c1nn(C)c2c1CS(=O)(=O)c1ccccc1-2 (configuration not stated) ?
ADAM17 inh: -5; ADAM10 inh: -8; FAS TE block: -5; GRIN3A LBD mod: 5; aDG glyco up: 0

What do the screens show for `COc1cc(/C=N/NC(=O)c2cccs2)ccc1O`?
ADAM17 inh: -7; ADAM10 inh: -3; FAS TE block: -6; GRIN3A LBD mod: 0; aDG glyco up: 0

Results for O=C(Nc1ccc(N2C(=O)C3CCCCC3C2=O)cc1Cl)c1cccs1 (configuration not stated) ?
ADAM17 inh: -6; ADAM10 inh: -4; FAS TE block: -1; GRIN3A LBD mod: 18*; aDG glyco up: 0

What do the screens show for `N#Cc1ccc(S(=O)(=O)N2CCC(N3CCCCC3)CC2)cc1`?
ADAM17 inh: 1; ADAM10 inh: -1; FAS TE block: -4; GRIN3A LBD mod: -1; aDG glyco up: 0

What do the screens show for `Cc1nc2ccccc2nc1N/N=C/c1ccc(O)cc1`?
ADAM17 inh: -5; ADAM10 inh: -23; FAS TE block: -4; GRIN3A LBD mod: 11*; aDG glyco up: 0

Results for Cc1ccc(S(=O)(=O)N2CCN(C(=O)COC(=O)/C=C/c3ccc([N+](=O)[O-])cc3)CC2)c(C)c1 ?
ADAM17 inh: -3; ADAM10 inh: -8; FAS TE block: -7; GRIN3A LBD mod: 0; aDG glyco up: 0

What do the screens show for `CCc1ccc(C(=O)Cn2ccsc2=N)cc1`?
ADAM17 inh: -3; ADAM10 inh: -4; FAS TE block: -1; GRIN3A LBD mod: 39*; aDG glyco up: 1

How did CCCCCCOc1ccc(N2C(=O)CC(S/C(N)=N/N=C(\C)c3cccs3)C2=O)cc1 (configuration not stated) do in these assays?
ADAM17 inh: -4; ADAM10 inh: 6; FAS TE block: 13; GRIN3A LBD mod: 9; aDG glyco up: 0

What do the screens show for `O=S(=O)(NCCCCNS(=O)(=O)c1c(F)cccc1F)c1ccc2c(c1)OCCO2`?
ADAM17 inh: -1; ADAM10 inh: 3; FAS TE block: -7; GRIN3A LBD mod: 15*; aDG glyco up: 0

Compound activity: PubChem BioAssay, several laboratories
